From PubChem BioAssay
Most compounds without a hit are left out; they make up all but 1.8% or so of the library.
LYPLA2 counter: blocks human lysophospholipase 2, a PME1 counter-screen; AID 2177; hit rate 0.38% among 320,000; recombinant LYPLA2, FP-Rh probe fluorescence polarization; inhibition, % at 5.9 µM;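 active means inhibition above the screen-wide mean plus 3 SD, limit set per campaign, cut at about 26% in these data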;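 further: 0% = LYPLA2 with DMSO and 100% = wells lacking LYPLA2 enzyme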
Target sequence (O95372 whole entry, looked up): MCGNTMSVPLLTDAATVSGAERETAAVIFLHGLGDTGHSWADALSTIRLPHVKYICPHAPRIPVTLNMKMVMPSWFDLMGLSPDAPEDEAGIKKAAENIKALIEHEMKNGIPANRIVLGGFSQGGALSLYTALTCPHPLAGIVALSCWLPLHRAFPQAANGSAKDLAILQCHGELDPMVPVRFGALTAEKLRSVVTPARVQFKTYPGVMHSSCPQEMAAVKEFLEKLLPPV
GSTO1 inh: counter-screen for RBBP9 inhibitors: inhibitors of human GSTO1 | AID 1974 | inhibition, % at 5.96 µM | hit rate 1.1% among 300,000 | recombinant GSTO1, activity-based probe fluorescence polarization;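 active means inhibition above the campaign mean inhibition plus 3 SD, cut at about 35% in these data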;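 further: 0% = GSTO1-1 with DMSO and 100% = wells lacking GSTO1-1 enzyme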
Target sequence (P78417 whole entry, looked up): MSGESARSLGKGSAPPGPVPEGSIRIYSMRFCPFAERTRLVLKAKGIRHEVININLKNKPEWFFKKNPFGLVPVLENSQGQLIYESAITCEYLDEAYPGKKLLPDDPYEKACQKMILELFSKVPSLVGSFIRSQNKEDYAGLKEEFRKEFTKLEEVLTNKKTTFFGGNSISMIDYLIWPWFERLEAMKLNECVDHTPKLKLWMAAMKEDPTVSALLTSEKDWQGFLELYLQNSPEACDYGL
Fam108B inh: blocks mouse Fam108B hydrolase in RBBP9 counter-screen; recombinant Fam108B, FP-Rh probe fluorescence polarization; inhibition, % at 9.51 µM; AID 1947; hit rate 0.33% among 300,000;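 active means inhibition above the screen mean inhibition plus 3 SD, computed separately per campaign, cut at about 18% in these data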;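 further: inhibitors lower polarization as less probe binds the enzyme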
PAD4 inh: PAD4 (human) enzyme inhibition | Q9UM07 | recombinant PAD4, RCA probe fluorescence polarization | inhibition, % at 6.36 µM | hit rate 0.41% among 330,000 | AID 485272;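 active means percent inhibition above a cutoff equal to the mean of all tested compounds plus 3 SD, cut at about 15% in these data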;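 further: 0% = PAD4 with RCA probe and DMSO and 100% = probe without PAD4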
PME-1 primary: blocks human protein phosphatase methylesterase 1 | recombinant PME-1, FP-Rh probe fluorescence polarization | Q9Y570 | hit rate 0.53% among 320,000 | inhibition, % at 5.9 µM;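 active means inhibition above the campaign mean of all compounds plus 3 SD, cut at about 26% in these data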;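 further: competitive labeling of PME-1 active site by serine hydrolase directed probe; 0% = PME-1 with DMSO and 100% = wells lacking PME-1 enzyme; inhibitors block probe labeling so polarization falls and inhibition rises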
LYPLA1 counter: blocks human lysophospholipase 1, a PME1 counter-screen | AID 2174 | inhibition, % at 5.9 µM | recombinant LYPLA1, FP-Rh probe fluorescence polarization | O75608 | hit rate 0.16% among 320,000;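 active means inhibition above the mean of all tested compounds plus 3 SD, set per campaign, cut at about 14% in these data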;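 further: inhibitors block serine hydrolase probe labeling of LYPLA1 so polarization falls; 0% = enzyme with DMSO and 100% = wells lacking LYPLA1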
* marks the source's active call; other numbers are inactive results; . = no result shown.

SMILES | LYPLA2 counter | GSTO1 inh | Fam108B inh | PAD4 inh | PME-1 primary | LYPLA1 counter
Cc1ccc(NC(=O)CSc2nnc3n2CCCCC3)cc1 | 4 | -3 | 2 | -1 | -6 | 2
O=C(c1cc(COc2ccc(F)cc2F)on1)N1CC2C[C@@H]3CC1C[C@H](C2)C3 | 7 | 7 | 1 | -1 | 3 | 0
CCOc1cccc(C(=O)Nc2ccc(N(CC)CC)cc2)c1 | -2 | 6 | 0 | -4 | 2 | -1
COc1ccc2[nH]c(O)c(N=NC(=O)c3ccc(NS(=O)(=O)c4cccs4)cc3)c2c1 | -4 | . | . | 4 | 30* | -7
Cc1ccc(-c2csc3ncn(CC#N)c(=O)c23)cc1 | 5 | 18 | 3 | -3 | 7 | -1
CC(C)CN(C(=O)C1CCC1)c1c(N)n(Cc2ccccc2)c(=O)[nH]c1=O | . | . | . | -1 | . | .
CN(C(=O)COC(=O)c1cc(S(=O)(=O)N2CCOCC2)c(Cl)cc1Cl)C1CCS(=O)(=O)C1 (centres undefined) | -4 | 54* | 0 | 6 | -4 | -2
Nc1c(C(=O)Nc2ccccc2)sc2nc(-c3ccco3)ccc12 | 2 | 8 | 4 | -4 | 56* | -11
O=C(c1ccccc1F)N1CCN(Cc2nc3sc4c(c3c(=O)[nH]2)CCCC4)CC1 | -3 | 0 | 0 | -3 | 27* | 0
C=CCOc1c(Br)cc(/C=N/Nc2ccc(C(=O)O)cc2)cc1OCC | 5 | 11 | 17 | 6 | 48* | 7
O=C(CCSc1ccc(Cl)cc1)c1ccco1 | 1 | -4 | -4 | 2 | 0 | 0
COc1ccccc1-c1nnc(Nc2nc3c(OC)cccc3s2)o1 | -2 | -11 | 8 | -5 | 31* | 1
CCOC(=O)NC(=O)COC(=O)c1cccc2ccccc12 | 0 | 4 | -7 | -7 | 3 | 0
CC(C)Oc1ccc(C(CCN)C2CCCCC2)cc1 (centres undefined) | 5 | 1 | 2 | 1 | 0 | 0
CCOc1ccc(S(=O)(=O)N(C(=O)c2ccco2)c2cc3sc(=O)oc3c3ccccc23)cc1 | 1 | 37* | 9 | 12 | 8 | -1
O=S(=O)(Nc1c(S(=O)(=O)c2ccccc2)c2nc3ccccc3nc2n1C1CCCCC1)c1ccccc1 | 2 | 49* | 3 | -8 | -10 | -2
CC(=O)n1cc(N(C(=O)CCl)c2ccc([N+](=O)[O-])cc2)c2ccccc21 | 0 | 75* | 2 | 19* | 5 | 2
COc1cc2[nH]c3c(N4CCN(c5ccc(Cl)cc5)CC4)ncnc3c2cc1OC | -40 | 2 | 14 | -3 | 28* | -26
COc1ccccc1COC(=O)c1ccc(S(=O)(=O)N2CCOCC2)cc1 | 4 | . | . | -1 | 7 | 8
CCc1ccc2nc(SCC(=O)N3CC(=O)Nc4ccccc43)c(C#N)cc2c1 | 1 | -2 | -5 | -27 | 34* | -1
O=C(N=Nc1c(O)[nH]c2ccccc12)c1cccc(S(=O)(=O)N2CCCCC2)c1 | -8 | 12 | 0 | -1 | 4 | -4
COC(=O)CCCC1=CC2=CC(=O)C(C)(OC(=O)c3cccs3)C(=O)C2=CN1C1CCCC1 (centres undefined) | 8 | 37* | 4 | 3 | 8 | 3
O=C(Nc1cccnc1)c1ccc2c(c1)C(=O)N(Cc1cccnc1)C2=O | 2 | -5 | 3 | 1 | 2 | -1
COc1ccc(NC(=O)CN(C)C(=O)CCNS(=O)(=O)c2ccc(Br)cc2)cc1 | -4 | 1 | 1 | 3 | -6 | -4
CCN(CC(=O)Nc1c(F)cccc1F)C(=O)CCc1ccc(OC)cc1 | -2 | 4 | -1 | 3 | 41* | -1
SMILES | LYPLA2 counter | GSTO1 inh | Fam108B inh | PAD4 inh | PME-1 primary | LYPLA1 counter
O=C1NC(=O)/C(=C\c2ccc(O)cc2O)S1 | -3 | 63* | -2 | 1 | -6 | -7
Oc1ccc(Cl)cc1CNCc1ccc(C(F)(F)F)cc1 | -6 | 7 | 0 | -1 | 2 | 2
CN(C(=O)c1ccc(NC(=O)Cc2ccc(NC(=O)C3CCN(C(=O)C4CCCCC4)CC3)cc2)cc1)C1CC1 | 8 | . | . | -1 | 1 | 3
CC1=C([N+](=O)[O-])C(c2cccc(Br)c2)C2=C(N1)c1ccccc1C2=O (centres undefined) | 7 | -17 | 15 | -6 | 33* | -12
O=c1cc(O)n(C2CCCCCC2)c(=O)[nH]1 | -4 | 36* | -4 | -1 | -11 | -1
O=C(NN1C(=O)NC2(CCCCC2)C1=O)c1ccc(-c2ccc(Cl)cc2)o1 | 2 | . | . | -6 | -1 | -3
CCOc1ccc(N=Nc2c(=O)[nH]n3c(=O)c4c([nH]c23)CCCC4)cc1 | 2 | 14 | 5 | 4 | 44* | -1
